According to PubChem BioAssay (NCATS):
Records with an inconclusive call do not appear. A call without a number means that no potency is given here. Activity calls are given as the source filed them. Calls come from the whole dose curve; as a rule, active = well fitted activation curve with a large enough effect; inconclusive = small, poorly fitted or top-dose-only effect; inactive = flat fitted curve, though single readings scatter.

test: Primary redox qHTS assay for identification of artifact compounds. (AID 1845223); conditions: Amplex Red/HRP redox cycling with DTT, fluorescence; series mostly up to 53.8 µM
Summary of the method: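 Amplex Red (25 uM) and HRP (250 mU/mL) in HBSS, with compounds for 15 min, then 250 uM DTT for 30 min, room temperature, dark. Fluorescence 525/598 nm read; normalized to DMSO and 10 uM DA3003; Hill fit.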

Row | Structure (SMILES) | Potency
1 | C=C1C(=O)O[C@@H]2C[C@@H](C)[C@]34C[C@]5(C(=O)O[C@H]6CC(C)=C([C@H](C)CCCO)[C@H](OC(=O)C(C)CC)[C@H]65)[C@@H](C(C)=C3C[C@@H]12)[C@H]4OC(C)=O (some centres not stated) | inactive
2 | Fc1ccccc1CNCc1ccc(-c2ccnc3[nH]ccc23)cc1 | inactive
3 | CCCCc1nc(C)c(CC(=S)N(C)C)c(=O)n1Cc1ccc(-c2ccccc2-c2nn[nH]n2)cc1 | inactive
4 | Clc1ccccc1CNCC1CCC(CNCc2ccccc2Cl)CC1 (configuration not stated) | inactive
5 | CNc1nc(-c2ccc3c(N)n[nH]c3c2)cc(N2CC(C(=O)NC3CCCCC3)CCC2C)n1 (configuration not stated) | inactive
6 | CC[C@H]1OC(=O)[C@H](C)[C@@H](O[C@H]2C[C@@](C)(OC)[C@@H](O)[C@H](C)O2)[C@H](C)[C@@H](O[C@@H]2O[C@H](C)C[C@H](N(C)C)[C@H]2O)[C@](C)(O)C[C@@H](C)/C(=N/OCOCCOC)[C@H](C)[C@@H](O)[C@]1(C)O | inactive
7 | C[C@@H](CN1CCC(n2c(=O)[nH]c3cc(Cl)ccc32)CC1)NC(=O)c1ccc2ccccc2c1 | inactive
8 | CC1=CC(=O)[C@@]2(C(C)C)C[C@@H]12 | inactive
9 | CN(C)CC(=O)Nc1ccc2[nH]c(=O)c3ccccc3c2c1 | inactive
10 | C=C1C(=O)O[C@@H]2/C=C(/C)CC3C=C(C[C@H](OC(=O)/C(C)=C\C)[C@@H]12)C(=O)O3 (some centres not stated) | inactive
11 | COc1ccc(-c2nc(-c3cc(C(F)(F)F)cc(C(F)(F)F)c3)n(Cc3ccc(C(N)=O)cc3)c2-c2ccc(OC)cc2)cc1 | inactive
12 | CNc1cc(OC)c(C(=O)N[C@@H]2CCN(Cc3ccccc3)[C@@H]2C)cc1Cl | inactive
